Test results published in PubChem BioAssay (NCATS).
Several values for one entry are separate records, joined by “and”; a condition that tells them apart may be missing. Identical values can stand only once. Results filed as inconclusive are left out. Activity calls are given as the source filed them. The call rests on the fitted dose curve; in most records, active means well fitted curve in the direction sought with a large enough effect; inconclusive means small, poorly fitted or top-dose-only effect, or another doubt; inactive means no such curve, though single readings can be large; an effect the other way counts as inactive or inconclusive.

Assays:
[1] = test system: C33A; assay: Primary qHTS to identify gynecologic anti-cancer compounds using libraries of approved drugs and bioactive compounds (AID 1345084); settings: Gynecologic cancer cell panel viability, ATPlite luminescence, 48 h; series mostly up to 57.5 µM; further: nearly all actives have a fitted effect of over 55% in size
In short: (§1)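 ATP-based viability (ATPlite), 1,000 cells/well, 16 h pre-incubation, 48 h compound at 37 C, 5% CO2, 15 min RT before read.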

[2] = test system: CAOV3; assay: as above; settings: Gynecologic cancer cell panel viability, ATPlite luminescence, 48 h; series mostly up to 57.5 µM
In short: as §1

[3] = test system: CASKI; assay: as above; settings: Gynecologic cancer cell panel viability, ATPlite luminescence, 48 h; series mostly up to 57.5 µM
In short: as §1

[4] = test system: Es-2; assay: as above; settings: Gynecologic cancer cell panel viability, ATPlite luminescence, 48 h; series mostly up to 57.5 µM
In short: as §1

[5] = test system: HeLa; assay: as above; settings: Gynecologic cancer cell panel viability, ATPlite luminescence, 48 h; series mostly up to 57.5 µM
In short: as §1

[6] = test system: Hek293T; assay: as above; settings: Gynecologic cancer cell panel viability, ATPlite luminescence, 48 h, control line for the selectivity index; series mostly up to 57.5 µM
In short: as §1

[7] = test system: JEG-3; assay: as above; settings: Gynecologic cancer cell panel viability, ATPlite luminescence, 48 h; series mostly up to 57.5 µM
In short: as §1

[8] = test system: OV90; assay: as above; settings: Gynecologic cancer cell panel viability, ATPlite luminescence, 48 h; series mostly up to 57.5 µM
In short: as §1

[9] = test system: MCC-26; assay: qHTS assay to identify novel small-molecules to repurpose for Merkel cell carcinoma treatment (AID 1296009); settings: MCC and control cell lines, CellTiter-Glo viability, 72 h; series mostly up to 46 µM; further: nearly all actives have a fitted effect of over 60% in size
In short: (§2)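 Cells exposed to NPC (8-point) and MIPE (11-point) compound dilutions for 72 hr at 37 degree celsius; viability read by CellTiter-Glo luminescence, normalized to no-cell and DMSO in-plate controls.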

[10] = test system: MKL-1; assay: as above; settings: MCC and control cell lines, CellTiter-Glo viability, 72 h; series mostly up to 46 µM
In short: as §2

[11] = test system: MKL-2; assay: as above; settings: MCC and control cell lines, CellTiter-Glo viability, 72 h; series mostly up to 46 µM
In short: as §2

[12] = test system: UISO; assay: as above; settings: MCC and control cell lines, CellTiter-Glo viability, 72 h; series mostly up to 46 µM
In short: as §2

[13] = test system: WaGa; assay: as above; settings: MCC and control cell lines, CellTiter-Glo viability, 72 h; series mostly up to 46 µM
In short: as §2

Measured: Potency
Potency means the concentration at half of the fitted maximal effect.

Cc1c(C(N)=O)cc([N+](=O)[O-])cc1[N+](=O)[O-]
inactive: [1] | [2] | [3] | [4] | [5] | [6] | [7] | [8]

COc1cc(C(=S)N2CCOCC2)cc(OC)c1OC
inactive: [1] | [2] | [3] | [4] | [5] | [6] | [7] | [8]

O=C(OCCOCCO)c1ccccc1Nc1cccc(C(F)(F)F)c1
inactive: [1] | [2] | [3] | [4] | [5] | [6] | [7] | [8]

C#C[C@]1(OC(C)=O)CC[C@H]2[C@@H]3CCC4=C[C@@H](OC(C)=O)CC[C@@H]4[C@H]3CC[C@@]21C
inactive: [1] | [2] | [3] | [4] | [6] | [7] | [8]

O=c1c(-c2ccccc2)c1-c1ccccc1
active: [10] 26.6 µM | [11] 13.3 µM | [12] 26.6 µM | [13] 18.8 µM
inactive: [9] | [5] | [7]

Nc1ccn([C@@H]2O[C@H](CO)[C@@H](O)C2(F)F)c(=O)n1
inactive: [1] | [3] | [5] | [6] | [7]
active: [2] 631 nM and 1.12 µM

CCN1CCN(c2cc3c(cc2F)c(=O)c(C(=O)O)cn3C2CC2)CC1
inactive: [1] | [3] | [4] | [5] | [6] | [7] | [8]

O=c1[nH]c(=O)n([C@H]2C[C@H](O)[C@@H](CO)O2)cc1C(F)(F)F
inactive: [2] | [5] | [6] | [7] | [8]
